Reference: PubChem BioAssay (Tox21)
Several values for one entry are separate records, joined by “and”; a condition that tells them apart may be missing. Identical values can stand only once. Records with an inconclusive call do not appear. Where a structure was tested more than once in an assay, its records may differ in their call. Activity calls are given as the source filed them. Calls come from the whole dose curve; as a rule, active = well fitted curve in the direction sought with a large enough effect in the repeat runs; inconclusive = weak or mixed curves; inactive = no such curve, though single readings can be large; an effect the other way counts as inactive or inconclusive.

What was measured:
[1] = A CellTox Green Cytotoxicity Assay to monitor cytotoxicity in HEK293 cells - 40 hour (AID 1224871); note: nearly all actives have a fitted effect of over 45% in size; note: potency is the fitted concentration of half-maximal effect
How it was run: (§1)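 Dead-cell fluorescence measured kinetically: asymmetric cyanine dye, HEK293, 600 cells/well, 5 h settle, 23 nL cpd/DMSO, 37 C, reads 0–40 h every 8 h.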

[2] = qHTS RealTime-Glo MT Cell Viability Assay in HEK293 cells - 16 hour (AID 1224872); note: nearly all actives have a fitted effect of over 50% in size; note: potency is the fitted concentration of half-maximal effect; for activity change, negative = cytotoxicity: top concentration of the series differs between compounds
How it was run: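 Assay medium contained NanoLuc luciferase plus cell-permeant prosubstrate, added with HEK293 cells at 600 cells/well. After 5 h at 37 C/5% CO2 compounds were added; plates stayed at 37 C for 40 h with serial luminescence reads.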

[3] = qHTS RealTime-Glo MT Cell Viability Assay in HepG2 cells - 8 hour (AID 1224873); note: nearly all actives have a fitted effect of over 55% in size; note: potency is the fitted concentration of half-maximal effect
How it was run: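 HepG2 cells (600/well) mixed with RealTime-Glo MT reagent, settled 5 h at 37 C/5% CO2 before compound addition. Nonlytic NanoLuc luminescence from viable-cell prosubstrate reduction read repeatedly during 40 h treatment at 37 C.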

[4] = qHTS RealTime-Glo MT Cell Viability Assay in HEK293 cells - 40 hour (AID 1224874); settings: RealTime-Glo luminescence; max response: stronger effect = lower value; note: nearly all actives have a fitted effect of over 50% in size; note: potency is the fitted concentration of half-maximal effect
How it was run: (§2)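 600 HEK293 cells per well, dispensed already mixed with RealTime-Glo MT reagents. Compound dosing came 5 h later. The same wells were read for luminescence at 0, 8, 16, 24, 32 and 40 h of exposure at 37 C.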

[5] = A CellTox Green Cytotoxicity Assay to monitor cytotoxicity in HEK293 cells - 24 hour (AID 1224875); note: nearly all actives have a fitted effect of over 45% in size; note: potency is the fitted concentration of half-maximal effect; for activity change: series mostly up to about 77 µM
How it was run: as §1

[6] = A CellTox Green Cytotoxicity Assay to monitor cytotoxicity in HepG2 cells - 16 hour (AID 1224876); note: nearly all actives have a fitted effect of over 45% in size; note: potency is the fitted concentration of half-maximal effect
How it was run: (§3)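 First, HepG2 cells (600/well) mixed with reagent were plated; second, after 5 h at 37 C they received compounds via pintool; third, fluorescence was measured at 0 h through 40 h at 8 h intervals.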

[7] = qHTS RealTime-Glo MT Cell Viability Assay in HepG2 cells - 32 hour (AID 1224877); note: nearly all actives have a fitted effect of over 55% in size; note: potency is the fitted concentration of half-maximal effect
How it was run: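 qHTS, HepG2, 600 cells/well, RealTime-Glo (NanoLuc + prosubstrate) added with cells; 5 h preincubation; DMSO compound addition; 37 C; luminescence at 0/8/16/24/32/40 h.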

[8] = A CellTox Green Cytotoxicity Assay to monitor cytotoxicity in HepG2 cells - 24 hour (AID 1224878); note: nearly all actives have a fitted effect of over 45% in size; note: potency is the fitted concentration of half-maximal effect
How it was run: as §3

[9] = A CellTox Green Cytotoxicity Assay to monitor cytotoxicity in HepG2 cells - 40 hour (AID 1224879); note: nearly all actives have a fitted effect of over 40% in size; note: potency is the fitted concentration of half-maximal effect
How it was run: as §3

[10] = qHTS RealTime-Glo MT Cell Viability Assay in HEK293 cells - 0 hour (AID 1224880)
How it was run: as §2
% is set by controls: 0 for no effect and ±100 for the full control effect.

CC(N=C(NC#N)Nc1ccncc1)C(C)(C)C (stereo unspecified)
inactive: Potency [1] | Potency [2] | Potency [3] | max response [4] -0.652% | Potency [5] | Potency [6] | Potency [7] | Potency [8] | Potency [9] | Potency [10]

c1cnccn1
inactive: Potency [1] | Potency [2] | Potency [3] | max response [4] 2.57% | Potency [5] | Potency [6] | Potency [7] | Potency [8] | Potency [9] | Potency [10]

CCCCCCCCCCCCCC[N+](C)(C)Cc1ccccc1
inactive: Potency [10]
active: Potency [1] 24.9 µM and 19 µM and 15.8 mM | Potency [2] 19.8 µM and 9.52 µM and 12.6 mM | Potency [3] 55.8 µM and 21.3 µM | Potency [4] 3.14 µM and 3.01 µM and 1.58 mM | Potency [5] 39.5 µM and 21.3 µM and 17.8 mM | Potency [6] 49.7 µM and 23.9 µM and 17.8 mM | Potency [7] 24.9 µM and 13.4 µM | Potency [8] 39.5 µM and 16.9 µM and 17.8 mM | Potency [9] 22.2 µM and 15.1 µM and 14.1 mM

C=C(CC)C(=O)c1ccc(OCC(=O)O)c(Cl)c1Cl
inactive: Potency [1] | Potency [2] | Potency [3] | max response [4] -6.17% and 15.5% | Potency [5] | Potency [6] | Potency [7] | Potency [8] | Potency [9] | Potency [10]

CCC(COC(=O)CCS)(COC(=O)CCS)COC(=O)CCS
inactive: Potency [1] | Potency [2] | Potency [3] | max response [4] 0.669% | Potency [5] | Potency [6] | Potency [7] | Potency [8] | Potency [9] | Potency [10]

CCC(CC)(CC(=O)Nc1cccc(/C=C/c2nc(C3CCC3)cs2)c1)C(=O)O
inactive: Potency [1] | Potency [2] | Potency [3] | max response [4] -19.8% | Potency [5] | Potency [6] | Potency [8] | Potency [9]

Cc1nc(-c2ccc(Cl)cc2)oc1COC(C)(C)C(=O)O
inactive: Potency [1] | Potency [2] | Potency [3] | max response [4] 0.172% | Potency [5] | Potency [6] | Potency [8] | Potency [9] | Potency [10]

Clc1ccnc(Cl)n1
inactive: Potency [1] | Potency [2] | Potency [3] | max response [4] 11.8% | Potency [5] | Potency [6] | Potency [8] | Potency [9] | Potency [10]

CC1(C)[C@@H](O)CC[C@]2(C)[C@H]3C(=O)C=C4[C@@H]5C[C@@](C)(C(=O)O)CC[C@]5(C)CC[C@@]4(C)[C@]3(C)CC[C@@H]12
inactive: Potency [1] | Potency [2] | Potency [3] | max response [4] 13.7% | Potency [5] | Potency [6] | Potency [7] | Potency [10]

Cc1c(C)c([N+](=O)[O-])c(C(C)(C)C)c([N+](=O)[O-])c1C
inactive: Potency [1] | Potency [2] | Potency [3] | max response [4] -0.27% | Potency [5] | Potency [6] | Potency [7] | Potency [8] | Potency [9] | Potency [10]

S=c1nccc[nH]1
inactive: Potency [1] | Potency [2] | Potency [3] | max response [4] 13.6% | Potency [5] | Potency [6] | Potency [7] | Potency [8] | Potency [9] | Potency [10]

CN(C)c1ccc(C(=C2C=CC(=[N+](C)C)C=C2)c2ccc(N(C)C)cc2)cc1
active: Potency [1] 21.9 µM and 21.3 µM | Potency [2] 6.88 µM and 19.5 µM and 7.56 µM | Potency [3] 19.4 µM and 24.5 µM | Potency [4] 1.73 µM and 4.9 µM and 1.69 µM | Potency [7] 30.7 µM and 24.5 µM and 21.3 µM | Potency [8] 10.9 µM and 12.3 µM and 19 µM | Potency [9] 10.9 µM and 12.3 µM and 21.3 µM
inactive: Potency [5] | Potency [10]
10.9 µM (active) and inactive: Potency [6]

CCN(CCN)c1cccc(C)c1
inactive: Potency [1] | Potency [2] | Potency [3] | max response [4] -16.9% and 1.24% | Potency [5] | Potency [6] | Potency [7] | Potency [8] | Potency [9] | Potency [10]

C[C@H]1NCc2cc(-c3ccc4c(=O)c(C(=O)O)cn(C5CC5)c4c3OC(F)F)ccc21
inactive: cytotoxicity increase [1] -4.15% [at 15.8 µM] | activity change, negative = cytotoxicity [2] -1.72% [at 15.8 µM] | viability change, negative = cytotoxic [3] -17% [at 15.8 µM] | max response [4] -6.6% | activity change [5] -2.55% [at 15.8 µM, stronger effect = higher value] | cytotoxicity increase [6] 1.43% [at 15.8 µM] | activity change, negative = cytotoxic [7] -0.83% [at 15.8 µM] | cytotoxicity [8] 1.74% [at 15.8 µM] | cytotoxicity increase [9] 1.86% [at 15.8 µM] | activity change, negative = cytotoxicity [10] -10.2% [at 15.8 µM]

CNc1ccc([N+](=O)[O-])cc1
inactive: Potency [1] | Potency [2] | Potency [3] | max response [4] -13.4% | Potency [5] | Potency [6] | Potency [7] | Potency [8] | Potency [9] | Potency [10]

CCCCNS(=O)(=O)c1ccc(C)cc1
active: Potency [8] 6.16 µM
inactive: Potency [1] | Potency [2] | Potency [3] | max response [4] -16.6% | Potency [5] | Potency [6] | Potency [7] | Potency [10]

CCO[Si](OCC)(OCC)OCC
inactive: Potency [1] | Potency [2] | Potency [3] | max response [4] 3.28% | Potency [5] | Potency [6] | Potency [7] | Potency [8] | Potency [9] | Potency [10]

CCCCC(CC)CN1CN(CC(CC)CCCC)CC(C)(N)C1 (stereo unspecified)
active: Potency [1] 10.7 µM | Potency [2] 9.52 µM | Potency [3] 19 µM | Potency [4] 9.52 µM | Potency [5] 10.7 µM | Potency [6] 19 µM | Potency [8] 19 µM | Potency [9] 19 µM

COc1cc(C)ccc1O
inactive: Potency [1] | Potency [2] | Potency [3] | max response [4] 3.04% | Potency [5] | Potency [6] | Potency [7] | Potency [8] | Potency [9] | Potency [10]

CC1=CCC(=C(C)C)CC1
inactive: Potency [1] | Potency [2] | Potency [3] | max response [4] -2.74% | Potency [5] | Potency [6] | Potency [7] | Potency [8] | Potency [9] | Potency [10]

Cc1ccc(N/N=c2\c(=O)cc/c(=N\Nc3ccc(S(=O)(=O)O)cc3)c2=O)c(C)c1
inactive: Potency [1] | Potency [2] | Potency [3] | max response [4] 1.45% | Potency [5] | Potency [6] | Potency [7] | Potency [8] | Potency [9] | Potency [10]

CCc1cccc(CC)c1NC(=O)CN(CC(=O)O)CC(=O)O
inactive: Potency [1] | Potency [2] | Potency [3] | max response [4] 1.69% | Potency [5] | Potency [6] | Potency [7] | Potency [8] | Potency [9] | Potency [10]

CC(C)(c1cc(Br)c(OCC(Br)CBr)c(Br)c1)c1cc(Br)c(OCC(Br)CBr)c(Br)c1 (stereo unspecified)
inactive: Potency [1] | Potency [2] | Potency [3] | max response [4] -0.358% | Potency [5] | Potency [6] | Potency [8] | Potency [9] | Potency [10]

COC(=O)c1ccccc1C
inactive: Potency [1] | Potency [2] | Potency [3] | max response [4] -4.12% | Potency [5] | Potency [6] | Potency [8] | Potency [9] | Potency [10]

ClCCl
inactive: Potency [1] | Potency [2] | Potency [3] | max response [4] 10.5% | Potency [5] | Potency [6] | Potency [7] | Potency [8] | Potency [9] | Potency [10]

CC/C=C\CCCCCO
inactive: Potency [1] | Potency [2] | Potency [3] | max response [4] 9.87% | Potency [5] | Potency [6] | Potency [7] | Potency [10]

CCCCCCOC(=O)C(C)CC (stereo unspecified)
inactive: Potency [1] | Potency [2] | Potency [3] | max response [4] -1.46% | Potency [5] | Potency [6] | Potency [7] | Potency [8] | Potency [9] | Potency [10]

CCCCC(CC)COC(=O)CCCCC(=O)OCc1ccccc1 (stereo unspecified)
inactive: Potency [1] | Potency [2] | Potency [3] | max response [4] -2.79% | Potency [5] | Potency [6] | Potency [7] | Potency [8] | Potency [9] | Potency [10]

Cc1c(N)cccc1C(F)(F)F
inactive: Potency [1] | Potency [2] | Potency [3] | max response [4] -0.691% | Potency [5] | Potency [6] | Potency [7] | Potency [8] | Potency [9] | Potency [10]

O=[N+]([O-])c1ccc(F)c(Cl)c1
inactive: Potency [1] | Potency [2] | Potency [3] | max response [4] 14.6% | Potency [5] | Potency [6] | Potency [7] | Potency [8] | Potency [9] | Potency [10]

Cc1c(C)c2c(c(C)c1O)CC[C@@](C)(CCC[C@H](C)CCC[C@H](C)CCCC(C)C)O2
inactive: Potency [1] | Potency [2] | Potency [3] | max response [4] -14.1% | Potency [5] | Potency [6] | Potency [7] | Potency [8] | Potency [9] | Potency [10]

C=Cc1ccccc1C=C
inactive: Potency [1] | Potency [2] | Potency [3] | max response [4] 16.3% | Potency [5] | Potency [6] | Potency [7] | Potency [8] | Potency [10]

C=C(C)c1cccc(C(=C)C)c1
inactive: Potency [1] | Potency [2] | Potency [3] | max response [4] -0.359% | Potency [5] | Potency [6] | Potency [7] | Potency [8] | Potency [9] | Potency [10]

CC1(C)CC(O)CC(C)(C)N1
inactive: Potency [1] | Potency [2] | Potency [3] | max response [4] -4.64% | Potency [5] | Potency [6] | Potency [7] | Potency [8] | Potency [9] | Potency [10]

CCOc1ccc2ccccc2c1C(=O)N[C@@H]1C(=O)N2[C@@H]1SC(C)(C)[C@@H]2C(=O)O
inactive: Potency [1] | Potency [2] | Potency [3] | max response [4] 1.12% | Potency [5] | Potency [6] | Potency [7] | Potency [8] | Potency [9] | Potency [10]

O=C(O)c1cc(-c2ccc(F)cc2F)ccc1O
inactive: Potency [1] | Potency [2] | Potency [3] | max response [4] -1.84% | Potency [5] | Potency [6] | Potency [7] | Potency [8] | Potency [9] | Potency [10]

CC(C)OC(=O)C(O)(CC(=O)O)CC(=O)O
inactive: Potency [1] | Potency [2] | Potency [3] | max response [4] 1.68% | Potency [5] | Potency [6] | Potency [7] | Potency [8] | Potency [9] | Potency [10]
